# Reference: PMC7862700, “An all-to-all approach to the identification of sequence-specific readers for epigenetic DNA modifications on cytosine”
# Key:
# Assay in all cases: DAPPL (digital affinity profiling via proximity ligation, sequencing); 10 mM Tris-HCl pH 7.5, 50 mM NaCl, 1 mM DTT, 4% glycerol, room temperature, 30 min; GST-TFs on glutathione beads, 16-mer random dsDNA library, 0.1% formaldehyde crosslink after washing; high values mean tight binding
# Settings in all cases: protein: recombinant; tags: N-terminal GST; dsDNA, one strand shown
# FLI1 = molecular target: T1, FLI1 (Homo sapiens, UniProt Q01543 1-452)
# T1 sequence: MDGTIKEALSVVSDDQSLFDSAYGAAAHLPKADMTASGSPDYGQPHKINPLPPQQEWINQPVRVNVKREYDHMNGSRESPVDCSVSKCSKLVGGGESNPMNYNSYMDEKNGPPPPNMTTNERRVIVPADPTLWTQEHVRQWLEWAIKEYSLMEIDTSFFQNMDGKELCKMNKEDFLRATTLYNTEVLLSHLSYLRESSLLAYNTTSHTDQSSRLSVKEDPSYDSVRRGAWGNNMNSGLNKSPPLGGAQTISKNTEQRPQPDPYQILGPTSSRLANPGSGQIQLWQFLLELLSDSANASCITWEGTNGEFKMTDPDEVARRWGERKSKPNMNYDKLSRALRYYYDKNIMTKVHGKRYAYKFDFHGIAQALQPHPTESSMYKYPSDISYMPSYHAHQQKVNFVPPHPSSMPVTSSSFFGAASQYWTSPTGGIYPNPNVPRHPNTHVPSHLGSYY
# In short: (§1)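 Human transcription factors carrying a GST fusion were produced in yeast, bound to glutathione beads, tagged with DNA barcodes and pooled together with a tag-only sample. Each pool was held with 200 nmole of a random double-stranded 16-mer DNA library in Tris/NaCl/DTT/glycerol buffer for 30 min at room temperature, then washed, crosslinked in 0.1% formaldehyde, proximity-ligated with BsaI/T4 ligase (1 h, 37 °C), PCR-amplified and sequenced on an Illumina NextSeq500. Binding signal is the read frequency of each hexamer for a given factor divided by its frequency in the tag-only sample.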
# GABPA = molecular target: T2, GABPA (Homo sapiens, UniProt Q06546 1-454)
# T2 sequence: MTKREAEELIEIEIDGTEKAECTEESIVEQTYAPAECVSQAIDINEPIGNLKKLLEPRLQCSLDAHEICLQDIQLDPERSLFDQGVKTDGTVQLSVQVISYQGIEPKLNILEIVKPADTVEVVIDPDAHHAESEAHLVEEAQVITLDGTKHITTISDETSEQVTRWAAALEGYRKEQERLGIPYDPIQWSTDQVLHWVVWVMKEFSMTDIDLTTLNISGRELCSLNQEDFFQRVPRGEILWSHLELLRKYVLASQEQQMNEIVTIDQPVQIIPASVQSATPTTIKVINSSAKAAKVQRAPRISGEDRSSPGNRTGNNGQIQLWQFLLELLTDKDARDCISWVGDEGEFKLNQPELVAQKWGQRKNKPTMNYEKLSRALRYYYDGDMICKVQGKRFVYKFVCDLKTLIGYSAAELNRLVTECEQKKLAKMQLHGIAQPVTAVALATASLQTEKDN
# In short: as §1
# ERG = molecular target: T3, ERG (Homo sapiens, UniProt P11308 1-479)
# T3 sequence: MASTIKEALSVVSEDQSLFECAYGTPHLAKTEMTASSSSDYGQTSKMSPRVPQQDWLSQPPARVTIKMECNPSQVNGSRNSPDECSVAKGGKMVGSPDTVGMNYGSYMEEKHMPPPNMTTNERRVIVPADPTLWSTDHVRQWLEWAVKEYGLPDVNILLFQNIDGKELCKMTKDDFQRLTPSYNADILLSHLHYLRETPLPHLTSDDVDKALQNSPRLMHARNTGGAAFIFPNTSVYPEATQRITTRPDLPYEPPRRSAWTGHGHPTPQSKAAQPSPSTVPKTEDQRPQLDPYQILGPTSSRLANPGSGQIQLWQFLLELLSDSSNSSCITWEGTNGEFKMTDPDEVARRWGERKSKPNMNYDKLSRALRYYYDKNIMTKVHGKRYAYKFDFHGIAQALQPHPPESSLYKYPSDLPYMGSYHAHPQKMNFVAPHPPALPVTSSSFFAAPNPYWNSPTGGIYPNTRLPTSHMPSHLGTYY
# In short: as §1
# ELF1 = ELF1 (Homo sapiens, UniProt P32519 1-619)
# Sequence of ELF1 (P32519 whole entry): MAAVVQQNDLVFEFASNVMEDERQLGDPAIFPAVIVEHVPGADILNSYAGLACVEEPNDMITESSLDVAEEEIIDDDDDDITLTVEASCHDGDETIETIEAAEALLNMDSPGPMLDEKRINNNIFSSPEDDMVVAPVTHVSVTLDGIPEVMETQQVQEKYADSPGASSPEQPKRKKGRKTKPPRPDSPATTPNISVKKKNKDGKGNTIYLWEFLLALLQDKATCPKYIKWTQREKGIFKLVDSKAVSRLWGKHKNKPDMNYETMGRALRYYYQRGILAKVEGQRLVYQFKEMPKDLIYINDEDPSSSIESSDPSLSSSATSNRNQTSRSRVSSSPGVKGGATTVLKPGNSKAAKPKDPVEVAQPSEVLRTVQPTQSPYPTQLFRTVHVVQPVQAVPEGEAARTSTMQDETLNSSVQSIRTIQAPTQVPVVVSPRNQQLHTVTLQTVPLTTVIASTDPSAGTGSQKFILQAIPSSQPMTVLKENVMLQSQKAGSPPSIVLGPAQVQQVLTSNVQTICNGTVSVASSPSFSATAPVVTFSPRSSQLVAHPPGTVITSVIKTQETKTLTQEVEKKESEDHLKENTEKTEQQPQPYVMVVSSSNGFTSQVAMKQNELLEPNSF
# In short: as §1
# EHF = molecular target: T4, EHF (Homo sapiens, UniProt Q9NZC4 1-300)
# T4 sequence: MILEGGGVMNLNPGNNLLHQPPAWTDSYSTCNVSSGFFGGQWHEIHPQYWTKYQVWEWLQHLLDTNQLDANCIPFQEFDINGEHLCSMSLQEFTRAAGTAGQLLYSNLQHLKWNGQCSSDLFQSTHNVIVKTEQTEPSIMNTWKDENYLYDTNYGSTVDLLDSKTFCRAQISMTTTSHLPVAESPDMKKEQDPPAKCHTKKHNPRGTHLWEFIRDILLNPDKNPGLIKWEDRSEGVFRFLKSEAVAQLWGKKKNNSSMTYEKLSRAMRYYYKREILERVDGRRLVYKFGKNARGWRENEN
# In short: as §1
# SPI1 = SPI1 (Homo sapiens, UniProt P17947 1-270)
# In short: as §1
# SPIB = SPIB (Homo sapiens, UniProt Q01892 1-262)
# Sequence of SPIB (Q01892 whole entry): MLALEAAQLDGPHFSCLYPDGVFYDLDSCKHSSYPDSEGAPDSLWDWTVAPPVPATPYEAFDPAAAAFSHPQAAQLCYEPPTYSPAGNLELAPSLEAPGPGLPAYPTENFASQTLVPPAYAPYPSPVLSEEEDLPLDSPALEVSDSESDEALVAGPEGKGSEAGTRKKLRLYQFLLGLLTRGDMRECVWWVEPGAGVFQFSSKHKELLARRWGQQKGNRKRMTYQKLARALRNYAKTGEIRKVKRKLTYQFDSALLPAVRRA
# In short: as §1
# ELK3 = molecular target: T5, ELK3 (Homo sapiens, UniProt P41970 1-407)
# T5 sequence: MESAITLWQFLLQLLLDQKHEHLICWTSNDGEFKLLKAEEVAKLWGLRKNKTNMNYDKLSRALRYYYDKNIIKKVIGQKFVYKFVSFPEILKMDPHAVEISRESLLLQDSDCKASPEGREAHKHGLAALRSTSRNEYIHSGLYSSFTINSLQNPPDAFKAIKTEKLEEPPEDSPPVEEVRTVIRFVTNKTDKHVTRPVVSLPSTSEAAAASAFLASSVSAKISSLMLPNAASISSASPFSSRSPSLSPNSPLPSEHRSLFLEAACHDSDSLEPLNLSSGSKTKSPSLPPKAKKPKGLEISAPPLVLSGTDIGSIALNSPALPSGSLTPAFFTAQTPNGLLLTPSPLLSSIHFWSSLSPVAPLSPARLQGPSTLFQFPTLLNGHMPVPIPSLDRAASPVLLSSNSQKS
# In short: as §1
# FEV = molecular target: T6, FEV (Homo sapiens, UniProt Q99581 1-238)
# T6 sequence: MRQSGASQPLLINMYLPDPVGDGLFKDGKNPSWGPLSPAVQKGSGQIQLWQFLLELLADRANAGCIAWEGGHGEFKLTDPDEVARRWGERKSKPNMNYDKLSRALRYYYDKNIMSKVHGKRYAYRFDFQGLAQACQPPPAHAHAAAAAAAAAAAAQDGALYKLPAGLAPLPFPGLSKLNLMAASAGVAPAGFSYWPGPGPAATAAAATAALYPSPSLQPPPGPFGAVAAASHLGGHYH
# In short: as §1
sequence,measurement,setting,value
GTCCTG,binding signal,FLI1,"1.09 fold enrichment (6-mer frequency, TF over GST control)"
same,binding signal,GABPA,"1.05 fold enrichment (6-mer frequency, TF over GST control)"
same,binding signal,ERG,"1.17 fold enrichment (6-mer frequency, TF over GST control)"
same,binding signal,ELF1,"1.15 fold enrichment (6-mer frequency, TF over GST control)"
same,binding signal,EHF,"1.09 fold enrichment (6-mer frequency, TF over GST control)"
same,binding signal,SPI1,"1.16 fold enrichment (6-mer frequency, TF over GST control)"
same,binding signal,SPIB,"1.15 fold enrichment (6-mer frequency, TF over GST control)"
same,binding signal,ELK3,"1.05 fold enrichment (6-mer frequency, TF over GST control)"
same,binding signal,FEV,"1.1 fold enrichment (6-mer frequency, TF over GST control)"
